Where “and” joins values, the source holds several entries; their conditions need not be identical. Equal values may be shown once. About 1,200 (0.39%) of roughly 310,000 compounds were called active. How the calls were made is not given here. The list is a sample of the results. Potency and affinity values are given separately.
Molecular target: Large T antigen (Simian virus 40) (UniProt P03070)
Test: SV40 large T antigen inhibitors, biochemical (AID 1903)
Conditions: SV40 large T antigen ATPase/helicase inhibition assay; at 20 µM; stronger effect = higher value

Chain of Large T antigen (Simian virus 40) (P03070 whole entry, looked up): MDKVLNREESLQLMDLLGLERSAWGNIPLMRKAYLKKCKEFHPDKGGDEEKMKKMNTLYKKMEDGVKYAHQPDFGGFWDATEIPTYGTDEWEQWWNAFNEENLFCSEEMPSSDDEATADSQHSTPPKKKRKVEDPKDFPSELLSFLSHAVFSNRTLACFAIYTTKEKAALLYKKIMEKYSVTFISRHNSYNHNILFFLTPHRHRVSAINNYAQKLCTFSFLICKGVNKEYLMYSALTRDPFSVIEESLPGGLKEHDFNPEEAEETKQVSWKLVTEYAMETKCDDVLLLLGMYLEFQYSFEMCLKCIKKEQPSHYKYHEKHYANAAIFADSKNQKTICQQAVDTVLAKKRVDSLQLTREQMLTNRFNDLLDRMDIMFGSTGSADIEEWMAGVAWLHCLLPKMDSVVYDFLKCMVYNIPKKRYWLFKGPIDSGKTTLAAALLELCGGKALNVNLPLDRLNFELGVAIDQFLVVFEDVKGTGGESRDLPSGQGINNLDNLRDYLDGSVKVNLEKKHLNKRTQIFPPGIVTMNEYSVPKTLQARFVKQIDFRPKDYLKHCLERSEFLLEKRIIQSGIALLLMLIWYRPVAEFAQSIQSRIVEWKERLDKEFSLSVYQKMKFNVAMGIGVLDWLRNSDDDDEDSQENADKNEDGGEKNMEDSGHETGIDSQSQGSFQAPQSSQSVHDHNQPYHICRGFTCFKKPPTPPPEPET

inhibition, inactive:
COC(=O)C1=C(C)NC(=S)N(C(C)=O)C1c1ccc(OC)c(OC)c1 (centres undefined) 9.87%, COC(=O)Cc1c(C)c2ccc(OCC(=O)c3ccc(OC)c(OC)c3)cc2oc1=O 14.4%, Cc1csc(NC(=O)CS(=O)(=O)Cc2ccccc2)n1 0.95%, COc1cccc(NC(=O)c2cc([N+](=O)[O-])ccc2NC(=O)CNCC2CCCO2)c1 (centres undefined) 3.88%, Cc1cc(SCC(=O)c2ccc(O)c(O)c2)n2nc(C)c(-c3ccccc3)c2n1 31.3%, Cc1cc(C)nc(SCC(=O)c2ccc(O)c(O)c2)n1 35.3%, Cc1cc(SCC(=O)c2ccc(O)c(O)c2)nc2ccccc12 35.4%, Cn1c(SCC(=O)c2ccc(O)c(O)c2)nnc1-c1ccccc1 27.2%, O=C(CSc1nc2ccccc2n1CCc1ccccc1)NC1CC1 5.51%, O=C(CSc1nc2ccccc2n1CCc1ccccc1)N1CCOCC1 11.6%, Cc1cc(-c2nnc(CCC(=O)N(C)C(C)c3cccs3)o2)no1 (centres undefined) 22%, CCC(C)N(C(=O)COC(=O)COc1c(C)cc(C)cc1C)C1CCS(=O)(=O)C1 (centres undefined) 7.34%, COCC1CCN(C(=O)c2ccc3oc(Cc4ccc(Cl)cc4)nc3c2)C1 (centres undefined) 11.1%, Cc1sc2ncnc(Sc3ccccc3C(=O)Nc3ccc(C#N)cc3)c2c1C 9.82%, Cc1nn(-c2ccccc2)c(Cl)c1/C=N\NC(=O)c1cncc(Br)c1 22%, CC(=O)c1ccc(N2C(=O)NC3(CCCCC3)C2=O)cc1 3.35%, COc1cccc(-c2nc(CS(=O)(=O)CC(=O)Nc3cc(C)ccc3C)c(C)o2)c1 15.6% and 1.41%, CCN(CC)S(=O)(=O)c1ccc(N/N=C/c2cccnc2)nc1 9.01%, CCN(CC)S(=O)(=O)c1ccc(N/N=C/c2ccc(O)cc2O)nc1 21.6%, Cc1cc(N/N=C/c2ccc(O)cc2)nc(NS(=O)(=O)c2ccccc2)n1 10.1%, Cc1nc(Cl)cc(N/N=C/c2ccc(O)cc2O)n1 24.5%, COc1ccc(/C=N/Nc2cc(C)nc(NS(=O)(=O)c3ccc(C)cc3)n2)cc1 11.9%, COc1cccc(/C=N/Nc2cc(Cl)nc(C)n2)c1O 21%, COc1ccccc1C(=O)N/C(=C/c1cccc([N+](=O)[O-])c1)C(=O)Nc1cccc(C(=O)O)c1 -0.39%, O=C(O)CN1C(=O)c2ccc(Oc3ccc([N+](=O)[O-])cc3)cc2C1=O 7.08%, CCOCCCn1c(SCC(=O)Nc2ccc3[nH]c(=O)[nH]c3c2)nc2ccccc2c1=O 10.2%, O=C(Cc1c(Cl)cccc1Cl)N/N=C/c1cccnc1 17.8%, COc1cc(C(=O)CSc2nnc(-c3ccc(O)cc3)n2CC2CCCO2)ccc1NC(C)=O (centres undefined) 4.93%, COc1ccc(CCN2C(=O)NC(NS(=O)(=O)c3ccc(Cl)cc3)(C(F)(F)F)C2=O)cc1OC (centres undefined) 12.9%, O=C(COC(=O)C1COc2ccccc2O1)Nc1cccc(S(=O)(=O)N2CCCCC2)c1 (centres undefined) 11.3%, CN(c1ccc(C(=O)Nc2ccc3c(c2)OCO3)cc1)S(C)(=O)=O 14.1%, Cc1c(CC(=O)N2CCN(C(=O)C3COc4ccccc4O3)CC2)c(=O)oc2c(C)c(O)ccc12 (centres undefined) 24.4%, COc1ccc2c(C)c(CC(=O)N3CCN(C(=O)C4COc5ccccc5O4)CC3)c(=O)oc2c1C (centres undefined) 12%, Cc1cccn2c(=O)c3cc(C(=O)NC4CCCCC4)c(=N)n(Cc4ccccc4)c3nc12 5.16%, Cc1nc2sc3c(c2c2nc(-c4ccco4)nn12)CCCC3 14.8%, Cc1nc2sc3c(c2c(=O)o1)CCC3 9.19%, COc1ccc(C(=O)NCC(=O)OCc2ccccc2F)cc1 6.15%, O=C(COc1ccc(S(=O)(=O)N2CCOCC2)cc1)NCCCn1ccnc1 7.23%, COc1cccc(CNS(=O)(=O)c2c(C(=O)N3CCCCCC3)c(C)n(C)c2C)c1 2.83%, CC(C)CN(CC(C)C)C(=O)CN1C(=O)NC2(CCc3ccccc3C2)C1=O (centres undefined) 23.5%, N#Cc1c(N)sc(=S)c2c1CCCC2 29.3%, N#Cc1c(N)sc2c1CCCCCC2 32%, Cn1c(CNC(=O)c2ccc3c(c2)OCO3)nnc1SCC(=O)Nc1ccccc1Cl 10.7%, COc1ccc(Cc2c(N)nc(N)nc2N)cc1 -2.12%, Nc1ccc(OCCc2ccccc2)cc1 30.9%, CC(C)C1N=C2c3ccccc3N=C(SCC#N)N2C1=O (centres undefined) 6.69%, CC(C)C1N=C2c3ccccc3N=C(SCC(=O)NCCc3ccc(S(N)(=O)=O)cc3)N2C1=O (centres undefined) 1%, Cc1ccc(-c2nnc(SCC(=O)N3c4ccccc4NC(=O)C3(C)C)n2N)cc1 4.15%, Cc1ccc(/C=C/C(=O)c2ccccc2O)cc1 11.7%, O=C(/C=C/c1ccc(O)c(O)c1)NC(=O)c1ccccc1O 6.12%, O=Cc1ccc(O)c(O)c1 34.4%, COc1cc(/C=C/c2ccc(O)cc2)cc(OC)c1 11.3% and 1.99%, CCOc1ccc(/C=C\C(C)=N\O)cc1 29.6%, CC(/C=C/c1ccccc1)=N/O 10.9%, COc1cc(/C=C/C(=O)O)ccc1O 24.2%, Nc1cccc(/C=C/C(=O)O)c1 15.7%, Cc1nc2ccccc2c(=O)n1-c1ccc(NS(=O)(=O)c2ccccc2)cc1 -1.73%, NC(=O)C1CCN(C(=O)c2cccc3ccccc23)CC1 16.8%, CCOC(=O)CC1C(=O)NCCN1C(=O)c1ccc(Cl)cc1Cl (centres undefined) 3.58%, Fc1ccc(C2c3cccn3CCN2C(=S)Nc2cccc(F)c2)cc1 (centres undefined) 6.14%, Cn1c(=O)c(C(=O)CN2CCN(S(=O)(=O)c3ccccc3)CC2)c(N)n(Cc2ccccc2)c1=O 2.73%, COC(=O)C1C(=O)c2c([nH]c(C(=O)OC3CCCCC3)c2C)CC1C (centres undefined) 0.84%, O=C1OC(c2ccc3c(c2)OCO3)N(C(=O)c2ccc(Cl)c(Cl)c2)c2ccccc21 (centres undefined) 10.3%, CCCC(=O)N(c1ccc2oc(=O)sc2c1)S(=O)(=O)c1ccccc1 22.9%, COc1ccc(C(CNC(=O)COc2ccccc2)N2CCOCC2)cc1 (centres undefined) 5.3%, CCCc1cc(=O)[nH]c(SCCCCN2C(=O)c3ccccc3C2=O)n1 16.4%, O=C(/C=C/c1ccc(O)cc1)c1c(O)cc(O)cc1O 3.62%, CC(C)c1ccc(/C=C/C(=O)O)cc1 15.3%, CC1Cc2ccccc2N1CC(=O)Nc1ccc(N2CCOCC2)cc1 (centres undefined) 27%, CC(Nc1ccc2c(c1)OCCO2)C(=O)N1c2ccccc2CC1C (centres undefined) 16.6%, c1ccc(-c2ccc3c(c2)NC(C2Nc4cc(-c5ccccc5)ccc4O2)O3)cc1 (centres undefined) 19.8%, O=C1CCNc2ccc(-c3ccccc3)cc21 5.5%, O=C1c2ccccc2C(=O)N1Cc1cc(Cl)c(O)c([N+](=O)[O-])c1 6.24%, Nc1cccc2c1C(=O)N(Cc1cccc(Cl)c1)C2=O 1.68%, O=C(c1cccs1)N1CCCC(N2CCN(c3ccc(F)cc3)CC2)C1 (centres undefined) 7.59%, Cn1c(=O)n(Cc2ccccc2F)c2ccccc21 9.44%, NS(=O)(=O)c1ccc(N=Nc2ccc(O)c3ncccc23)cc1 13.3%, Nc1nc(O)c(N=Nc2ccc(S(N)(=O)=O)cc2)c(=O)[nH]1 -12.8%, COc1ccc2[nH]c(=O)c(CN(CCO)S(=O)(=O)c3ccc4c(c3)OCCO4)cc2c1 -3.52%, O=[N+]([O-])c1ccc(O)c2ncccc12 -8.5% and 12.1%, O=[N+]([O-])c1cc(Cl)c(O)c2ncccc12 14.7%, COCc1cc(SC2CCCCC2)nc(C)n1 10.5%, O=C(CSc1nc2[nH]ncc2c(=O)[nH]1)Nc1nccs1 12.6%, CCN(CC1CCCO1)C(=O)CCc1nnc(CCc2ccc(OC)cc2)o1 (centres undefined) 0.66%, O=C1CCC(=O)N1c1nc2nc(-c3ccccc3)cc(-c3ccccc3)n2n1 3.94%, O=S(=O)(c1ccc(NC(=S)N2CCN(c3ccccc3F)CC2)cc1)N1CCOCC1 11.6%, COc1ccccc1N1CCN(C(=S)Nc2ccc(S(=O)(=O)N3CCOCC3)cc2)CC1 -0.03%, O=C(CN1CCN(c2ccc(O)cc2)CC1)Nc1cc(S(=O)(=O)N2CCCCC2)ccc1Cl 28.7%, CC(=O)N1CCN(CC(=O)Nc2cc(S(=O)(=O)N3CCOCC3)ccc2C)CC1 10.5%, Cc1ccc(S(=O)(=O)N2CCN(CC(=O)Nc3ccc(N4CCOCC4)cc3)CC2)cc1C 10.9%, CN1CCN(CC(=O)Nc2cc(S(=O)(=O)N3CCOCC3)ccc2Cl)CC1 8.7%, CC(NC(=O)Cn1c(NCCO)nc2ccccc21)c1ccccc1 (centres undefined) -0.56%, CCOc1ccc(C(=O)NC(C(=O)NCc2ccccc2OC)C(C)C)cc1 (centres undefined) 20.8%, Cc1ccc(CNC(=O)c2ccccc2NC(=O)CN2CC(C)OC(C)C2)cc1 (centres undefined) 2.54%

Reference: PubChem BioAssay AID1903 (Southern Research Specialized Biocontainment Screening …, 2009)
